# Laboratory results as given in PubChem BioAssay AID1159580 (chemical genetic matrix, 2015).
# Screen size: about 5,500 compounds; about 2,000 (36%) were called active. Roughly 18% stayed inconclusive and do not appear here. This is one part of the list. Unmarked numbers belong to inactive results. Rule as the data show it: active = normalized growth mostly below about 0.91 (no sharp cut-off); inconclusive = no clear call, values can overlap the other calls; inactive = mostly above about 0.92.
# Assay: chemical genetic growth profiling, strain panel (AID 1159580);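 also: tested at 20 µM; growth read once vehicle control cultures reached saturation at 30 °C; 1 = growth at the plate median or of vehicle wells; lower values mean less growth of the strain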
# Details: S. cerevisiae deletion strains, growth OD
smiles,measurement,setting,value
N=C(N)c1ccc(OCCCCCOc2ccc(C(=N)N)cc2)cc1,normalized growth,"locus YAL013W, strain DEP1, active compounds read low",1
same,normalized growth,"locus YAL021C, strain ccr4, active compounds read low",0.908
same,normalized growth,"locus YAL026C, strain drs2, active compounds read low",0.951
same,normalized growth,"locus YAL030W, strain snc1, active compounds read low",0.935
same,normalized growth,"locus YBL061C, strain skt5, active compounds read low",0.966
same,normalized growth,"locus YBR009C, strain hhf1, active compounds read low",0.952
same,normalized growth,"locus YBR021W, strain FUR4, active compounds read low",1.07
same,normalized growth,"locus YBR023C, strain chs3, active compounds read low",0.986
same,normalized growth,"locus YBR171W, strain sec66, active compounds read low",0.946
same,normalized growth,"locus YBR229C, strain ROT2, active compounds read low",0.978
same,normalized growth,"locus YBR231C, strain swc5, active compounds read low",0.919
same,normalized growth,"locus YBR279W, strain paf1, active compounds read low",0.93 (active)
same,normalized growth,"locus YCL011C, strain gbp2, active compounds read low",0.945
same,normalized growth,"locus YCL016C, strain dcc1, active compounds read low",0.939
same,normalized growth,"locus YCL029C, strain bik1, active compounds read low",0.89 (active)
same,normalized growth,"locus YCL061C, strain MRC1, active compounds read low",0.916 (active)
same,normalized growth,"locus YCL069W, strain vba3, active compounds read low",0.963
same,normalized growth,"locus YCR088W, strain abp1, active compounds read low",0.966
same,normalized growth,"locus YDL005C, strain med2, active compounds read low",0.979
same,normalized growth,"locus YDL035C, strain GPR1, active compounds read low",0.901
same,normalized growth,"locus YDL040C, strain nat1, active compounds read low",0.965
same,normalized growth,"locus YDL074C, strain BRE1, active compounds read low",0.942
same,normalized growth,"locus YDL101C, strain DUN1, active compounds read low",0.989
same,normalized growth,"locus YDL134C, strain PPH21, active compounds read low",0.955
same,normalized growth,"locus YDL185W, strain tfp1, active compounds read low",0.964
same,normalized growth,"locus YDL192W, strain arf1, active compounds read low",0.933
same,normalized growth,"locus YDR001C, strain nth1, active compounds read low",0.974
same,normalized growth,"locus YDR069C, strain doa4, active compounds read low",1
same,normalized growth,"locus YDR101C, strain arx1, active compounds read low",0.875 (active)
same,normalized growth,"locus YDR137W, strain rgp1, active compounds read low",1
same,normalized growth,"locus YDR150W, strain NUM1, active compounds read low",0.989
same,normalized growth,"locus YDR159W, strain sac3, active compounds read low",0.85 (active)
same,normalized growth,"locus YDR162C, strain NBP2, active compounds read low",0.941
same,normalized growth,"locus YDR195W, strain ref2",0.968
same,normalized growth,"locus YDR297W, strain sur2, active compounds read low",0.958
same,normalized growth,"locus YDR318W, strain mcm21, active compounds read low",0.878 (active)
same,normalized growth,"locus YDR334W, strain swr1, active compounds read low",0.958
same,normalized growth,"locus YDR335W, strain msn5, active compounds read low",0.977
same,normalized growth,"locus YDR388W, active compounds read low",0.938
same,normalized growth,"locus YDR392W, strain spt3, active compounds read low",0.808
same,normalized growth,"locus YDR502C, strain sam2, active compounds read low",0.907 (active)
same,normalized growth,"locus YEL003W, strain gim4, active compounds read low",0.929
same,normalized growth,"locus YEL037C, strain rad23, active compounds read low",0.945
same,normalized growth,"locus YEL061C, strain CIN8 (second series), active compounds read low",0.945
same,normalized growth,"locus YEL061C, strain CIN8, active compounds read low",0.965
same,normalized growth,"locus YER015W, strain faa2, active compounds read low",0.922 (active)
same,normalized growth,"locus YER016W, strain bim1, active compounds read low",0.963
same,normalized growth,"locus YER110C, active compounds read low",0.95
same,normalized growth,"locus YER111C, strain swi4, active compounds read low",0.967
same,normalized growth,"locus YER155C, strain BEM2 (second series), active compounds read low",0.874
same,normalized growth,"locus YER155C, strain BEM2, active compounds read low",0.986
same,normalized growth,"locus YER167W, strain BCK2, active compounds read low",0.915
same,normalized growth,"locus YFR010W, strain ubp6, active compounds read low",0.954
same,normalized growth,"locus YGL078C, strain dbp3, active compounds read low",0.929
same,normalized growth,"locus YGL086W, strain mad1, active compounds read low",0.874 (active)
same,normalized growth,"locus YGL167C, strain pmr1, active compounds read low",0.974
same,normalized growth,"locus YGL173C, strain kem1, active compounds read low",0.865 (active)
same,normalized growth,"locus YGL227W, strain vid30, active compounds read low",0.984
same,normalized growth,"locus YGL240W, strain doc1, active compounds read low",0.991
same,normalized growth,"locus YGL248W, strain PDE1, active compounds read low",0.964
same,normalized growth,"locus YGL253W, strain hxk2, active compounds read low",0.8 (active)
same,normalized growth,"locus YGR078C, strain PAC10, active compounds read low",0.947
same,normalized growth,"locus YGR135W, strain pre9, active compounds read low",0.937
same,normalized growth,"locus YGR229C, strain SMI1, active compounds read low",0.929
same,normalized growth,"locus YGR252W, strain gcn5, active compounds read low",0.819
same,normalized growth,"locus YHR013C, strain ard1, active compounds read low",1.09
same,normalized growth,"locus YHR027C, strain rpn1, active compounds read low",0.946
same,normalized growth,"locus YHR030C, strain SLT2, active compounds read low",0.974
same,normalized growth,"locus YHR079C, strain IRE1 (second series), active compounds read low",0.888 (active)
same,normalized growth,"locus YHR094C, strain hxt1, active compounds read low",0.94
same,normalized growth,"locus YHR129C, strain ARP1, active compounds read low",0.968
same,normalized growth,"locus YHR142W, strain chs7, active compounds read low",0.972
same,normalized growth,"locus YHR200W, strain rpn10, active compounds read low",0.871 (active)
same,normalized growth,"locus YIL066C, strain RNR3, active compounds read low",0.917
same,normalized growth,"locus YIL073C, strain SPO22, active compounds read low",0.675
same,normalized growth,"locus YIL125W, strain kgd1, active compounds read low",0.903 (active)
same,normalized growth,"locus YIR030C, strain dcg1, active compounds read low",0.93
same,normalized growth,"locus YJL092W, strain hpr5, active compounds read low",0.919
same,normalized growth,"locus YJL095W, strain BCK1 (second series), active compounds read low",0.959
same,normalized growth,"locus YJL095W, strain BCK1, active compounds read low",0.892
same,normalized growth,"locus YJL115W, strain asf1, active compounds read low",0.923
same,normalized growth,"locus YJL129C, strain trk1, active compounds read low",0.995
same,normalized growth,"locus YJL134W, strain LCB3, active compounds read low",0.967
same,normalized growth,"locus YJL154C, strain vps35, active compounds read low",0.989
same,normalized growth,"locus YJL164C, strain tpk1, active compounds read low",0.974
same,normalized growth,"locus YJL166W, strain qcr8, active compounds read low",0.978
same,normalized growth,"locus YJL168C, strain set2, active compounds read low",0.925 (active)
same,normalized growth,"locus YJL187C, strain SWE1 (second series), active compounds read low",0.929
